Several values for one entry are separate records, joined by “and”; a condition that tells them apart may be missing. Identical values can stand only once. Results filed as inconclusive are left out. Activity calls are given as the source filed them. Calls follow the shape of the dose curve; as a rule, active = well fitted curve in the direction sought with a large enough effect; inconclusive = small, poorly fitted or top-dose-only effect, or another doubt; inactive = no such curve, though single readings can be large or run the other way. Where a SMILES comes first, the peptide text is derived from it. Bridges are numbered along the chain shown (N, C = ends). [ ]: non-standard residue; d: D form. The star is where a group is joined. X1 = CC[C@@H](C)[C@@H](N)C1=N[C@H](C(=O)*)CS1; d(aIle) = CC[C@H](C)[C@@H](N)C(=O)O; dOrn = NCCC[C@@H](N)C(=O)O
Experiment: qHTS Assay for Identifying Gametocytocidal Compounds (AID 743244);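 as to max response: actives lower the fluorescent signal which means gametocytes are killed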
Details: P. falciparum 3D7 stage III-V gametocytes, alamarBlue, 72 h; max response: hits give low values
Outline: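 Stage III–V gametocytes of P. falciparum 3D7 were seeded at 20,000 cells/well onto pre-dispensed compounds. After 72 h, 37 °C, 5% CO2, alamarBlue was added for another 24 h.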
% is scaled to controls: 0 for no effect and ±100 for the full control effect; potency is read from the fitted curve at half-maximal effect.

Row | Structure (SMILES) | Potency | max response
1 | CC1CS(=O)(=O)CCN1/N=C/c1ccc([N+](=O)[O-])o1 (centres undefined) | 14.1 µM (active) | –
2 | O=C1NC(=O)[C@H]2[C@@H]1[C@@H]1C=C[C@H]2C1 | – | -6.7% (inactive)
3 | COc1ccc(C(=O)/C(Br)=C\C(=O)O)cc1 | – | 20.3% (inactive)
4 | FCOC(C(F)(F)F)C(F)(F)F | – | -7.47% (inactive)
5 | CCOC(=S)SSC(=S)OCC | – | 0.863% (inactive)
6 | O=C(O)/C=C/c1ccccc1 | – | 0.36% (inactive)
7 | O=C(CCCCCCCCCCCCC1CCCC1)Nc1ccc(S(=O)(=O)c2ccc(NC(=O)CCCCCCCCCCCCC3CCCC3)cc2)cc1 | – | 1.73% (inactive)
8 | NC(N)=NCC1COC2(CCCCC2)O1 (centres undefined) | – | 9.74% (inactive)
9 | O=C(NCCNCC(O)COc1ccc(O)cc1)N1CCOCC1 (centres undefined) | – | -13.8% (inactive)
10 | CC[C@@H](C)[C@H](N)C(=O)O | – | -5.92% (inactive)
11 | CC1=C(/C=C/C(C)=C/C=C/C(C)=C/C(=O)Oc2c(C)c(C)c3c(c2C)CC[C@@](C)(CCC[C@H](C)CCC[C@H](C)CCCC(C)C)O3)C(C)(C)CCC1 | – | 0.0927% (inactive)
12 | CC(=O)NCCCS(=O)(=O)O | – | 7.56% (inactive)
13 | CC(=O)N[C@@H](C=O)[C@@H](O)[C@H](O)[C@H](O)CO | – | 11.4% (inactive)
14 | Cc1cc(-c2ccc(N=Nc3ccc4c(S(=O)(=O)O)cc(S(=O)(=O)O)c(N)c4c3O)c(C)c2)ccc1N=Nc1ccc2c(S(=O)(=O)O)cc(S(=O)(=O)O)c(N)c2c1O | – | 18.4% (inactive) and 0.953% (inactive)
15 | CO/N=C(\C(=O)N[C@@H]1C(=O)N2C(C(=O)[O-])=C(C[n+]3ccc(N)n3CCO)CS[C@H]12)c1csc(N)n1 | – | -6.21% (inactive)
16 | CN[C@@H]1[C@@H](O[C@H]2O[C@H](CO)[C@@H](N)[C@H](O)[C@H]2O)O[C@H]2C[C@@H](N)[C@@H](O[C@H]3[C@H](O)[C@@H](O)[C@H](N)C[C@@H]3N)O[C@@H]2[C@@H]1O | – | 4.88% (inactive)
17 | O=C1c2ccccc2C(=O)c2c1ccc(O)c2O | – | 2.07% (inactive)

Row | Structure (SMILES) | Potency | max response
18 | COc1ccc(-c2noc(CC(=O)O)c2-c2ccc(OC)cc2)cc1 | – | 49.9% (inactive)
19 | CC(C)C[C@H](NC(=O)[C@@H](Cc1c[nH]c2ccccc12)NC(=O)[C@H](Cc1ccc(O)cc1)NC(=O)[C@H](CO)NC(=O)[C@H](Cc1c[nH]c2ccccc12)NC(=O)[C@H](Cc1cnc[nH]1)NC(=O)[C@@H]1CCC(=O)N1)C(=O)N[C@@H](CCCN=C(N)N)C(=O)N1CCC[C@@H]1C(=O)NCC(N)=O | – | -1.22% (inactive)
20 | F[Si-2](F)(F)(F)(F)F | – | 2.76% (inactive)
21 | CC(O)[C@H]1CC[C@H]2[C@@H]3CC[C@@H]4C[C@@H](O)CC[C@]4(C)[C@H]3CC[C@]12C (some centres undefined) | – | 4.2% (inactive)
22 | C=Cc1ccc(S(=O)(=O)O)cc1 | – | -6.42% (inactive)
23 | C=C1c2c(Cl)ccc(O)c2C(O)=C2C(=O)[C@]3(O)C(O)=C(C(N)=O)C(=O)[C@@H](N(C)C)[C@@H]3[C@@H](O)[C@H]12 | – | 2.94% (inactive)
24 | O=C(O[C@H]1CN2CCC1CC2)N1CCc2ccccc2[C@@H]1c1ccccc1 | – | 5.85% (inactive)
25 | O=C(NNCS(=O)(=O)O)c1ccncc1 | – | -7.51% (inactive)
26 | O=C(CCCN1CCN2CCCC2C1)c1ccc(F)cc1 (centres undefined) | – | 7.46% (inactive)
27 | Cc1c(O)c(=O)ccn1C | – | 2.04% (inactive)
28 | COC(=O)CCC[N+](C)(C)C | – | -8.11% (inactive)
29 | COc1ccc([C@@H]2CC(=O)c3c(O)cc(O[C@@H]4O[C@H](CO[C@@H]5O[C@@H](C)[C@H](O)[C@@H](O)[C@H]5O)[C@@H](O)[C@H](O)[C@H]4O)cc3O2)cc1O | – | 22.8% (inactive)
30 | C=C1[C@H](CO)[C@@H](O)C[C@@H]1n1cnc2c(=O)[nH]c(N)nc21 | – | 18.1% (inactive)
31 | COC(=O)[C@H]1[C@H]2C[C@@H]3c4[nH]c5cc(OC)ccc5c4CCN3C[C@H]2C[C@H](OC)[C@@H]1OC | – | 15% (inactive)
32 | CCN(CC)CCCC(C)Nc1cc(/C=C/c2ccccc2Cl)nc2cc(Cl)ccc12 (centres undefined) | 11.2 µM (active) | –
33 | O=S(=O)(O)CC(S)CS (centres undefined) | – | 3.76% (inactive)
34 | CC[C@@H](C)[C@@H](N)C1=N[C@H](C(=O)N[C@@H](CC(C)C)C(=O)N[C@@H](CCC(=O)O)C(=O)N[C@@H](C(=O)N[C@@H]2CCCCNC(=O)[C@@H](CC(N)=O)NC(=O)[C@@H](CC(=O)O)NC(=O)[C@@H](Cc3cnc[nH]3)NC(=O)[C@@H](Cc3ccccc3)NC(=O)[C@@H]([C@H](C)CC)NC(=O)[C@@H](CCCN)NC2=O)[C@@H](C)CC)CS1 (X1-LE[d(aIle)][dK][dOrn][dI][dF][dH][dD][dN]; lactam 4-C) | – | 17.8% (inactive) and -1.65% (inactive)

Reference: PubChem BioAssay (NCATS)
